Screening data: PubChem, several laboratories
Rows were chosen to be rich in hits. Some 1.8% of all compounds tested hit in one or more screens of this group.
IEC-6 cytotox: IEC-6 cytotoxicity, counter-screen for KLF5 inhibitors. inhibition, % at 5 µM. 0.78% of 290,000 active. AID 1825. luminescence viability; in the data active = inhibition above about 22%;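 also: 0% = plate median of test compound wells and 100% = cytotoxic reference compound wells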
APP 5UTR inh: APP translation inhibition; 0.82% of 190,000 active; inhibition, % at 2 µM; SH-SY5Y APP 5'UTR-luciferase reporter, luminescence; AID 1285;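 active = inhibition above a set limit, derived from the sample mean plus 3 SD, cut at about 45% in these data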
KLF5 inh: inhibitors of KLF5 expression; AID 1700; DLD-1 KLF5 promoter-luciferase reporter, luminescence; 0.23% of 290,000 active; inhibition, % at 5 µM;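 active = inhibition above a per-plate limit of that plate's mean compound inhibition plus 3 SD, cut at about 60% in these data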;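 also: 0% = DMSO wells and 100% = LY294002 at 200 µM; higher means less KLF5 promoter-driven luciferase light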
Ba/F3 V617F tox: lowers viability of Ba/F3 cells expressing EpoR and JAK2V617F | ATP luminescence | inhibition, % at 5.6 µM | 1.1% of 220,000 active | AID 1446;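 active = inhibition above the campaign mean plus 3 SD over all tested compounds, cut at about 24% in these data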;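 also: cytokine-independent growth of Ba/F3 cells driven by EpoR plus mutant JAK2; 0% = DMSO-treated cells and 100% = JAK inhibitor I control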
BaF3 tox: parental Ba/F3 viability inhibition as JAK2V617F counter-screen | CellTiter-Glo ATP luminescence | inhibition, % at 5.6 µM | 1.1% of 220,000 active;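 active = inhibition above a per-campaign cutoff, the mean inhibition of all tested compounds plus 3 SD, cut at about 27% in these data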;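 also: 0% = DMSO wells and 100% = JAK Inhibitor I control wells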
BaF3 tox 2: parental Ba/F3 viability inhibition for JAK2V617F counter-screen. shares compounds with Ba/F3 V617F tox. CellTiter-Glo luminescence; cells kept alive by added IL-3. inhibition, % at 5.6 µM. 31% of 580 active. AID 1520;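 active = cell growth inhibition above the hit limit set in the earlier mutant JAK2 cell screen, cut at about 27% in these data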;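 also: plate controls were DMSO-treated cells for no effect and JAK Inhibitor I control wells for full effect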
JAK2V617F conf: Ba/F3 EpoR-JAK2V617F viability loss, confirmation | shares compounds with Ba/F3 V617F tox | CellTiter-Glo luminescence | inhibition, % at 5.6 µM | 66% of 580 active | AID 1521;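 active = mean inhibition above the hit cutoff derived in the earlier primary screen, cut at about 25% in these data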;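 also: 0% = DMSO-treated cells and 100% = JAK inhibitor I control wells; higher means lower luminescence from reduced cell ATP and viability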
* hit, by the source's call; x = no result shown.

SMILES | IEC-6 cytotox | APP 5UTR inh | KLF5 inh | Ba/F3 V617F tox | BaF3 tox | BaF3 tox 2 | JAK2V617F conf
CC[n+]1cccc(-c2nc3ccccc3s2)c1 | 3.8 | -5.7 | -7.0 | 33.7* | 44.0* | x | x
COC(=O)c1ccc(Oc2cc(C)nc(Cl)n2)cc1 | -0.9 | -8.3 | -19.0 | 3.8 | 8.7 | x | x
CC(C)C[C@H](NC(=O)OC(C)(C)C)c1nnc(SCC(=O)Nc2ccc(Br)cc2)o1 | -4.0 | -5.3 | -5.3 | 99.3* | 3.0 | -5.5 | -1.5
COc1ccc(-c2[nH]ncc2/C=C(/C#N)C(=O)NC2CCCCC2)cc1 | 16.0 | 8.1 | -23.9 | 0.9 | 3.4 | x | x
CCOc1ccc(C(=O)N/N=C/c2c(C)[nH]c(=O)[nH]c2=O)cc1 | -1.5 | x | -20.9 | -1.3 | 4.0 | x | x
Cc1ccccc1N=Nc1c(C)[nH]n(-c2ccccc2)c1=O | -0.9 | 6.7 | -43.0 | -1.0 | 6.0 | x | x
Cc1nn(CCCC(=O)NCc2ccc(F)cc2)c(=O)c2nccn12 | -4.2 | x | -16.3 | x | x | x | x
CC(=O)c1ccc(N2CCN(S(=O)(=O)c3cc4c(cc3C)NC(=O)CO4)CC2)cc1 | 0.1 | x | -15.3 | x | x | x | x
CC(=O)c1nn(-c2cccc(Br)c2)cc1C(=O)c1ccccc1 | -0.9 | 5.7 | -16.9 | 55.5* | 14.2 | 0.4 | -0.6
COc1ccc(C2=Nn3c(nnc3C3CCCCC3)SC2)cc1OC | 8.1 | -14.5 | 4.0 | 24.8* | 10.4 | 12.9 | 51.5*
CN(CCC#N)C(=O)CC1(Cc2ccccc2)CCOC(C)(C)C1 (stereo unspecified) | 5.8 | x | -5.3 | 0.6 | 2.4 | x | x
COC(=O)C1C(=O)c2c([nH]c(C(=O)OC3CCCC3)c2C)CC1C (stereo unspecified) | 3.1 | -108.9 | -120.2 | 0.2 | -0.2 | x | x
Cc1ccc(C(=O)N2CCN3C(=O)c4ccccc4C23c2ccc(Cl)cc2)cc1 (stereo unspecified) | 16.9 | -1.5 | -8.7 | 28.1* | 21.9 | 16.0 | 36.4*
CCOc1ccc(C(=O)N(Cc2ccc(OC)cc2)Cc2cc3cc(OC)ccc3[nH]c2=O)cc1 | -2.7 | -20.1 | -17.9 | 46.5* | 3.8 | -2.6 | -3.1
Cn1cc([N+](=O)[O-])c(C(=O)Nc2ccc(C(=O)N3CCCCC3)cc2)n1 | -0.1 | 20.9 | -7.6 | 5.6 | 13.7 | x | x
CCN1C/C(=C\c2cccc([N+](=O)[O-])c2)C(=O)/C(=C/c2cccc([N+](=O)[O-])c2)C1 | 3.6 | 96.0* | -10.7 | -1.9 | 4.0 | x | x
Cc1[nH]n(-c2ccccc2)c(=O)c1N=Nc1ccccc1O | 0.5 | 57.5* | 7.9 | 0.2 | 13.2 | x | x
O=C(OCn1ncc(Cl)c(Cl)c1=O)c1ccccc1Cl | 89.0* | 86.8* | -10.2 | 25.7* | -6.7 | 5.9 | 97.8*
Cc1cccc(N2CCN(Cc3cn(C)nc3-c3ccccc3F)CC2)n1 | 53.5* | 74.0* | 24.4 | 24.2* | 17.9 | 75.8* | 96.5*
Clc1ccc2[nH]c(-c3ccccc3)cc2c1 | 7.4 | -118.8 | -66.4 | 3.2 | 6.4 | x | x
COc1ccc2[nH]c(=O)cc(C(=O)O)c2c1 | 4.6 | -16.6 | -16.7 | -2.3 | 2.1 | x | x
Cc1ccc(S(=O)(=O)N(CCCN2CCCC2=O)Cc2cc3c(C)ccc(C)c3[nH]c2=O)cc1 | 5.4 | -1.5 | -6.3 | 61.6* | 23.2 | -6.5 | 12.1
C/C(=C\C(=O)c1ccc(Br)cc1)Nc1ccc(Cl)cc1 | 6.6 | -29.4 | -9.4 | 1.8 | 92.5* | x | x
CCc1ccc(NC(=S)N(CCCN2CCOCC2)Cc2ccco2)cc1 | -0.2 | -8.9 | -17.3 | -4.0 | 3.3 | x | x
O=C(N/N=C/c1ccccc1)c1[nH]c2ccc(Br)cc2c1-c1ccccc1 | -4.9 | 88.5* | 7.1 | -2.2 | 0.1 | x | x
SMILES | IEC-6 cytotox | APP 5UTR inh | KLF5 inh | Ba/F3 V617F tox | BaF3 tox | BaF3 tox 2 | JAK2V617F conf
Nc1ccc2nc(-c3cc(Cl)c(N)c(Cl)c3)[nH]c2c1 | 6.3 | -44.5 | -89.8 | 24.3* | 19.6 | 31.3* | 53.1*
Cc1ccc(C(=O)N/C(=C\c2cn(S(=O)(=O)N(C)C)c3ccccc23)C(=O)NCCCN2CCOCC2)cc1 | -2.7 | x | -31.3 | x | x | x | x
CC1CCCC(NC(=O)c2ccc3snnc3c2)C1C (stereo unspecified) | 3.2 | x | -34.4 | x | x | x | x
CC(C)C(=O)OC1CCS(=O)(=O)c2sccc21 (stereo unspecified) | -2.8 | -17.5 | -20.9 | -2.1 | 4.9 | x | x
CC(=O)Nc1ncc(Cc2cccc(Cl)c2)s1 | -0.6 | 13.0 | 1.9 | 34.0* | 28.1* | x | x
COc1ccc(-c2cc(C(=O)Nc3cc(S(=O)(=O)N4CCOCC4)ccc3N3CCOCC3)c3ccccc3n2)cc1 | -2.4 | 28.6 | -11.3 | -0.1 | 6.7 | x | x
Cc1ccc(NC(=O)C(=Cc2ccc(C(=O)O)cc2)C(=O)Nc2ccc(C)cc2C)c(C)c1 | -7.5 | x | 3.9 | 35.6* | 0.8 | 6.2 | 61.1*
Cc1ccc(S(=O)(=O)NC(C)CCc2ccccc2)cc1C(N)=O (stereo unspecified) | 6.8 | x | -23.5 | x | x | x | x
CCOc1ccc(S(=O)(=O)n2cnc3cc(C)c(C)cc32)cc1 | 8.1 | 2.9 | -26.0 | 39.8* | 50.5* | x | x
O=C(/C=C/c1ccccc1)OCCN1C(=O)c2ccccc2C1=O | -0.5 | x | -59.7 | x | x | x | x
c1cnc2ccc(C(c3nnnn3C3CCCCC3)N3CCN(C4CCCCC4)CC3)cc2c1 (stereo unspecified) | -5.5 | 9.4 | -10.2 | 36.6* | 33.1* | x | x
O=C(NCc1ccccc1)C(c1ccncc1)N(C(=O)c1ccccn1)c1ccccc1 (stereo unspecified) | -2.9 | x | -23.3 | x | x | x | x
COc1ccc(Nc2ccc3c(c2)=NC2(CCCCC2)[N+]=3[O-])cc1 | 9.4 | 49.2* | -28.2 | 44.2* | 2.2 | 18.8 | 99.7*
C=CCn1c(CNC(=O)c2ccco2)nnc1SCC(=O)N1c2ccccc2Sc2ccccc21 | 2.7 | -2.3 | 9.6 | 71.5* | 22.1 | -1.2 | -0.8
COc1ccc(/C=N/n2cnc3c([nH]c4ccc(F)cc43)c2=O)cc1CN1CCCC1 | -0.5 | x | 27.7 | 40.5* | 14.8 | 10.9 | 29.9*
COc1cc(N2C(=O)C=CC2=O)c(OC)cc1Cl | 15.8 | x | -2.9 | 32.5* | 2.5 | -1.9 | 22.7
CCc1ccc(NC(=O)C(C)OC(=O)CC(NC(C)=O)c2ccccc2)cc1 (stereo unspecified) | -4.4 | x | 2.8 | x | x | x | x
CC(=O)OCC(=O)Nc1c(C)cc(C)cc1C | 1.9 | 8.8 | -4.4 | -2.8 | 5.6 | x | x
C/C(N)=C(/C#N)C(=O)COC(=O)CCSc1ccccc1Cl | 0.9 | 81.1* | -13.2 | -2.5 | 2.3 | x | x
CCCN(S(=O)(=O)c1ccccc1F)S(=O)(=O)c1ccccc1Br | -3.0 | x | -7.6 | x | x | x | x
CC1=C(C(=O)Nc2ccc(C)cc2C)C(c2ccc(C)o2)NC(=S)N1 (stereo unspecified) | 3.2 | 18.8 | -23.0 | 1.4 | 7.8 | x | x
O=C(Cn1ncc(Cl)c(Cl)c1=O)N1CCN(S(=O)(=O)c2ccc3ccccc3c2)CC1 | 10.0 | 94.0* | -10.4 | 1.3 | 2.4 | x | x
Cc1ccc(C=Nc2ccccc2C(N)=O)cc1 | 16.4 | 17.4 | 12.6 | 41.9* | 21.9 | 36.7* | 77.7*
CN(C(=O)COC(=O)/C=C/c1ccc(C(F)(F)F)cc1)C1CCS(=O)(=O)C1 (stereo unspecified) | 0.3 | x | -1.0 | x | x | x | x
